Assay [1] can be described thus: ATG_ERE_CIS: Attagene CIS-FACTORIAL HepG2 Assay for Estrogen Response Element (ERE) (AID 2282940; active means hit-call score of the fitted dose curve at least 0.9, where 1 is the maximum; inactive means score below 0.9). The note with it: HepG2 ERE cis-reporter, Attagene RNA transcript; actives raise or lower the signal. An outline of the steps:
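After 24 h compound treatment, RNA from transfected HepG2 cells was reverse-transcribed, reporter cDNA PCR-amplified, FAM-labelled, HpaI-cut and resolved by capillary electrophoresis. ERE-driven cis reporter transcripts reflect endogenous factors; gain or loss scored against DMSO.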

The target of assay [2] is Estrogen receptor (Homo sapiens) (UniProt P03372). Briefly: OT_ER_ERaERa_1440: Odyssey Thera (OT) 24-hour HEK293T Protein-Complementation Assay for Estrogen Receptor-alpha/-alpha Homodimer (AID 2283349).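 Further: hits raise fluorescence above DMSO for agonists and antagonists alike.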 In short, it runs like this: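 Readout is the rise in mean fluorescence from reporter fragment complementation when ERα LBD (aa 310-547) units dimerize in HEK293T cells. Measured 24 h after dosing and analysed as increase over DMSO control.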

Assay [3] has the same target. Briefly: OT_ER_ERaERa_0480: Odyssey Thera (OT) 8-hour HEK293T Protein-Complementation Assay for Estrogen Receptor-alpha/-alpha Homodimer (AID 2283351).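 Further: rise in fluorescence from reassembled reporter fragments on ERα LBD homodimer in nucleus or whole cell.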 In short, it runs like this: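 HEK293T cells stably expressing the human ERα ligand-binding domain (aa 310-547) as a homodimer PCA were dosed with compound for 8 h. Gain of fluorescence intensity versus DMSO vehicle was read by laser scanning cytometry.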

Assay [4] addresses Peroxisome proliferator-activated receptor gamma (Homo sapiens) (UniProt P37231). Briefly: NVS_NR_hPPARg: NovaScreen (NVS) Nuclear Receptor Binding Assay for human Peroxisome Proliferator-activated Receptor gamma (PPARg) (AID 2283370). An outline of the steps: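 Fluorescence polarization measures competitive binding to extracted PPARg in a cell-free format. Reading is taken at 2 h; activity is signal loss relative to DMSO. Screening at 25 uM in duplicate preceded confirmatory dose series.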

The target in assay [5] is Estrogen receptor (Homo sapiens) (UniProt P03372). As to the kind of experiment: OT_ERa_GFPERaERE_0480: Odyssey Thera (OT) 8-hour HeLa Transcription Induction Assay for Estrogen Receptor (AID 2283381; active means hit-call score of the fitted dose curve at least 0.9, where 1 is the maximum; inactive means score below 0.9). In short, it runs like this:
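HeLa cells dosed with compound and imaged by fluorescence microscopy at 8 h; GFP induction from an ERE reporter quantified by high-content image analysis and fitted as gain of signal against DMSO baseline.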

For assay [6] the target is unchanged. As to the kind of experiment: OT_ERa_GFPERaERE_0120: Odyssey Thera (OT) 2-hour HeLa Transcription Induction Assay for Estrogen Receptor (AID 2283382). In short, it runs like this:
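HeLa cells were dosed with test chemical and read 2 hours later for GFP-ERα/ERE-linked fluorescent protein induction by fluorescence microscopy. Gain-of-signal was fitted relative to DMSO baseline, quantified by high content image analysis.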

Read-out in assay [7]: Interleukin 6 (IL6), IL6 (gene 3569)
Briefly: BSK_BT_xIL6: BioMAP Diversity Plus: BT Assay for Interleukin 6 (IL6) Biomarker Activity (AID 2284228; active means hit-call score of the fitted dose curve at least 0.9, where 1 is the maximum; inactive means score below 0.9). The note with it: primary human B cells with PBMC. An outline of the steps:
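Chemical added to human B cell/PBMC co-culture → 24 h → supernatant IL-6 by Luminex xMAP → fit vs DMSO baseline, upward direction.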

Read-out in assay [8]: Interleukin 17F (IL17F), IL17F (gene 112744)
Briefly: BSK_BT_xIL17F: BioMAP Diversity Plus: BT Assay for Interleukin 17F (IL17F) Biomarker Activity (AID 2284243; active means hit-call score of the fitted dose curve at least 0.9, where 1 is the maximum; inactive means score below 0.9). The note with it: primary human B cells with PBMC. An outline of the steps: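 Measures secreted IL-17F from a human B cell plus PBMC co-culture at 24 h post-dose by Luminex xMAP, with DMSO defining baseline activity.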

Read-out in assay [9]: TIMP metallopeptidase inhibitor 1 (TIMP1), TIMP1 (gene 7076)
As to the kind of experiment: BSK_MyoF_TIMP1: BioMAP Diversity Plus: MyoF Assay for TIMP metallopeptidase inhibitor 1 (TIMP1) Biomarker Activity (AID 2284269; active means hit-call score of the fitted dose curve at least 0.9, where 1 is the maximum; inactive means score below 0.9). The note with it: primary human lung fibroblasts. In short, it runs like this: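 TIMP-1 levels were determined by ELISA in human lung fibroblasts treated for 24 h. DMSO served as negative control and baseline for upward curve fitting.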

Assay [10] in a line: CCTE_Deisenroth_AIME_384WELL_CTox_Inactive: Cytotoxicity Assessment (CTOX) in CCTE's 384-well Estrogen Receptor Transactivation Assay without AIME metabolic competence (metabolism negative), Deisenroth Lab (AID 2284039).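 Further: cell viability via live-cell protease substrate cleaved to fluorescent probe; cells exposed 24 h to medium preincubated 2 h with alginate-water beads without S9; loss of fluorescence signal means loss of viability.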 An outline of the steps:
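Fluorescence from a live-cell protease substrate, read after 24 h in VM7Luc4E2 cells, indicated viability. Test medium came from a 2 h AIME step without hepatic S9 (alginate-water microspheres); concentrations spanned 0.002 - 200 uM, single technical replicate per run.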

In assay [11] the target is Bile acid receptor (Homo sapiens) (UniProt Q96RI1). Briefly: OT_FXR_FXRSRC1_1440: Odyssey Thera (OT) 24-hour HEK293T Protein-Complementation Assay for Farnesoid X receptor/SRC-1 Co-activator (AID 2283384). In short, it runs like this: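 HEK293T cells were dosed with compound and read 24 h later by fluorescence intensity from protein-fragment complementation reporting FXR/SRC-1 co-activator interaction. Gain of signal was fitted relative to DMSO negative control as baseline.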

The target of assay [12] is Thyroid hormone receptor alpha (Rattus norvegicus) + Thyroid hormone receptor beta (Rattus norvegicus) (UniProt P18113+P63059). Briefly: TOX21_TR_LUC_GH3_Antagonist_Followup: Tox21 GH3 Thyroid Hormone Receptor Antagonism Luciferase Follow-Up Assay (AID 2283942). An outline of the steps: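 Rat pituitary GH3 cells with a TRα/TRβ-driven luciferase reporter, 5 h attachment, then 15 concentrations (92 uM to 5nM final) plus 1.0 nM T3 agonist, 24 h at 37C/5% CO2. ONE-Glo luminescence; signal change fitted against DMSO baseline.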

The target of assay [13] is THRB (gene 7068) (UniProt P10828). As to the kind of experiment: TOX21_TRB_BLA_Antagonist_Followup_ratio: Tox21 Thyroid Hormone Receptor beta Antagonism Beta-lactamase (BLA) Follow-Up Assay, Ratio (AID 2283958). An outline of the steps: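 GAL4-DBD/human TRβ-LBD fusion in GeneBLAzer UAS-bla HEK293T cells, 3,000 cells/well in phenol red-free DMEM with 2% charcoal-stripped FBS; compounds at 11 concentrations in triplicate, 18 h at 37C. CCF4-AM substrate 2 h, 460:530 nm ratio relative to DMSO.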

Assay [14] in a line: TOX21_TRB_BLA_Antagonist_Followup_viability: Viability Assessment in the Tox21 Thyroid Hormone Receptor beta Antagonism Beta-lactamase (BLA) Follow-Up Assay (AID 2283961). In short, it runs like this:
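Cytotoxicity is measured in parallel with the antagonist-mode TRβ beta-lactamase screen, using ATP-coupled luciferase luminescence. Engineered HEK293T cells are treated for 18 h with 11-point compound series in triplicate.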

Assay [15] deals with THRB (gene 7068) (UniProt P10828). Briefly: TOX21_TRB_COA_Antagonist_Followup_ratio: Tox21 Thyroid Hormone Receptor beta Antagonism through Coactivator Recruitment Follow-Up Assay, Ratio (AID 2283967). An outline of the steps:
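Cell-free TR-FRET coactivator recruitment with GST-tagged TRβ LBD (5.0 nM) and fluorescein-labeled SRC-2 peptide (200 nM) detected by terbium anti-GST antibody (2 nM). The 520:495 nm emission ratio was normalized to DMSO (0%) and T3 (100%).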

Assay [16] is described as follows: TOX21_TR_RXR_BLA_Antagonist_Followup_viability: Viability Assessment in the Tox21 Thyroid Hormone Receptor beta Retinoid X Receptor alpha (RXRa) Antagonism Beta-lactamase (BLA) Follow-Up Assay (AID 2283979). In short, it runs like this:
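RXRa-UAS-bla HEK293T cells seeded 2,500/well in phenol red-free DMEM with 2% charcoal-stripped FBS, attached 5 h, then exposed to compounds at 11 concentrations in triplicate for 16 h at 37C/5% CO2. Viability read by CellTiter-Glo ATP luminescence; bidirectional fit versus DMSO.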

Assay [17] concerns the target PGR (gene 5241) (UniProt P06401). As to the kind of experiment: TOX21_PR_BLA_Followup_Antagonist_ratio: Tox21 HEK293 Progesterone Receptor (PR) Antagonism Beta-lactamase Follow-Up Assay, Ratio (AID 2283934). An outline of the steps: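 PR-UAS-bla HEK293T cells in medium with 2% charcoal-stripped FBS were treated with compounds plus 1 nM (final) promegestone (R5020) for 16 hr at 37C. LiveBLAzer B/G FRET substrate was then added for 2 h at room temperature; signal is cleaved/uncleaved substrate ratio versus DMSO.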

The nature of assay [18]: TOX21_PR_BLA_Followup_Agonist_viability: Viability Assessment in the Tox21 HEK293 Progesterone Receptor (PR) Agonism Beta-lactamase Follow-Up Assay (AID 2283935).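 Further: signal loss means lower viability so actives are cytotoxic.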 In short, it runs like this: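 PR-UAS-bla HEK293T cells in 2% charcoal-stripped FBS medium, compound added after 6 hr plating, 16 hr at 37C/5% CO2. After bla FRET read, CellTiter-Glo added; luminescence read after 30 min at room temperature; signal loss marks cytotoxicity.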

A short description of assay [19]: TOX21_PR_BLA_Followup_Antagonist_viability: Viability Assessment in the Tox21 HEK293 Progesterone Receptor (PR) Antagonism Beta-lactamase Follow-Up Assay (AID 2283936).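 Further: hits lower the luminescence signal meaning cytotoxicity.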 In short, it runs like this:
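PR-UAS-bla HEK293T cells (3,000/well, 2% charcoal-stripped FBS) given compound plus R5020 agonist, 16 h at 37C. CellTiter-Glo added after bla read, 30 min at room temperature; luminescence loss indicates cytotoxicity.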

Assay [20] deals with PGR (gene 5241) (UniProt P06401). As to the kind of experiment: TOX21_PR_LUC_Followup_Antagonist: Tox21 HEK293 Progesterone Receptor (PR) Antagonism Luciferase Follow-Up Assay (AID 2283938).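 Further: curve fitted upward as signal gain over DMSO baseline despite antagonist label.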 In short, it runs like this:
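A follow-up to the PR bla screen using HEK293-PR-A-luc cells, multiplexed with cell viability to flag cytotoxicity. Reporter luminescence after 16 h compound exposure was analysed relative to DMSO.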

Results filed as inconclusive are left out. Some compounds were tested as several samples or in several runs, with calls that do not always agree. Activity calls are given as the source filed them. How the source made its calls, unless noted: active means hit-call score of the fitted dose curve at least 0.9, where 1 is the maximum; inconclusive means response in the unintended direction; inactive means score below 0.9.

Sequence of PGR (gene 5241) (P06401 whole entry, looked up): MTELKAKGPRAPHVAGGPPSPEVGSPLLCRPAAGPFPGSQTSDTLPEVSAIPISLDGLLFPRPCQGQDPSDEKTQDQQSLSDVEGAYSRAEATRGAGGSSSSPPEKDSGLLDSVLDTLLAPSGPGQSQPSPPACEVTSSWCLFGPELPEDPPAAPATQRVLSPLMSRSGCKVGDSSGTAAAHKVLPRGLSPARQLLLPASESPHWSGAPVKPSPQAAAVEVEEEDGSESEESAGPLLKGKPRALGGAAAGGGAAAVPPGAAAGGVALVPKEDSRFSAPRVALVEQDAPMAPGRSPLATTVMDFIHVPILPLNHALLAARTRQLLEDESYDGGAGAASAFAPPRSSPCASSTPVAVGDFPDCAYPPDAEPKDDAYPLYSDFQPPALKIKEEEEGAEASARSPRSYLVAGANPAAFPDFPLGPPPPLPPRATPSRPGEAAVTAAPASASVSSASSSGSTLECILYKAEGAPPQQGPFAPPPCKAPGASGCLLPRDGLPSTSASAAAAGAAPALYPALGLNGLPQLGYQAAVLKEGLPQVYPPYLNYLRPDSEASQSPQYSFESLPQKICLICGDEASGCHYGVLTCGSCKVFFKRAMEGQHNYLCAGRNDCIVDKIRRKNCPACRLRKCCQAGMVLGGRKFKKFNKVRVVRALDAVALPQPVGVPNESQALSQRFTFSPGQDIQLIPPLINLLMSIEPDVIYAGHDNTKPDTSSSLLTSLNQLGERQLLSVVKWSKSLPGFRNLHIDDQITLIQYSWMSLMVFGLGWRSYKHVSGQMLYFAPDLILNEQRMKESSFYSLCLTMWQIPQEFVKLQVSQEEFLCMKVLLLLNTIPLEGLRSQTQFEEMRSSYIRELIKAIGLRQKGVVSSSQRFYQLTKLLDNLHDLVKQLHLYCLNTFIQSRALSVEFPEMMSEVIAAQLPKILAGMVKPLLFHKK
Sequence of Bile acid receptor (Homo sapiens) (Q96RI1 whole entry, looked up, the tested form may be a part): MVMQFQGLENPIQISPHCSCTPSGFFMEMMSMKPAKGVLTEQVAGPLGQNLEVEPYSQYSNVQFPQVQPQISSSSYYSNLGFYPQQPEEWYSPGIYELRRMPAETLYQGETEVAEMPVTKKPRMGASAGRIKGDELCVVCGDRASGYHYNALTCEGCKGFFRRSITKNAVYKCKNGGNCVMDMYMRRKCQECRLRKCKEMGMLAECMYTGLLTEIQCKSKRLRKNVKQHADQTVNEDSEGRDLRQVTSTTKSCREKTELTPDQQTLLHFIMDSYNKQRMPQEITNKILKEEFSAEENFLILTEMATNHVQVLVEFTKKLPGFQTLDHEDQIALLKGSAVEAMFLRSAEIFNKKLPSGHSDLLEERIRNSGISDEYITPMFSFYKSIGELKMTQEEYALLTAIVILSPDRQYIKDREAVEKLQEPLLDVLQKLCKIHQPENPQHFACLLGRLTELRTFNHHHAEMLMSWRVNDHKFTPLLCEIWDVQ
Sequence of THRB (gene 7068) (P10828 whole entry, looked up, the tested form may be a part): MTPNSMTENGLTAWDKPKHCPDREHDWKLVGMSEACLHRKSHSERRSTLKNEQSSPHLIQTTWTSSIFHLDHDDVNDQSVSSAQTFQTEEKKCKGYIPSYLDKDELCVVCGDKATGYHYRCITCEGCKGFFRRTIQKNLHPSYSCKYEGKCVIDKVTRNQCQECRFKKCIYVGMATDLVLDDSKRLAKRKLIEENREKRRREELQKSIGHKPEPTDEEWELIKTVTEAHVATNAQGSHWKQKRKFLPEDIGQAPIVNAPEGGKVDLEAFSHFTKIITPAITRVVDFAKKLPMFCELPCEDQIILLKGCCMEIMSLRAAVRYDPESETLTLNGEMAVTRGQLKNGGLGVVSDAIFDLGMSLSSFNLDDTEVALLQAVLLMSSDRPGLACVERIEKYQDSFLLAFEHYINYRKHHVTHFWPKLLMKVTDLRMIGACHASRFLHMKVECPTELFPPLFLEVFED
Sequence of Estrogen receptor (Homo sapiens) (P03372 whole entry, looked up, the tested form may be a part): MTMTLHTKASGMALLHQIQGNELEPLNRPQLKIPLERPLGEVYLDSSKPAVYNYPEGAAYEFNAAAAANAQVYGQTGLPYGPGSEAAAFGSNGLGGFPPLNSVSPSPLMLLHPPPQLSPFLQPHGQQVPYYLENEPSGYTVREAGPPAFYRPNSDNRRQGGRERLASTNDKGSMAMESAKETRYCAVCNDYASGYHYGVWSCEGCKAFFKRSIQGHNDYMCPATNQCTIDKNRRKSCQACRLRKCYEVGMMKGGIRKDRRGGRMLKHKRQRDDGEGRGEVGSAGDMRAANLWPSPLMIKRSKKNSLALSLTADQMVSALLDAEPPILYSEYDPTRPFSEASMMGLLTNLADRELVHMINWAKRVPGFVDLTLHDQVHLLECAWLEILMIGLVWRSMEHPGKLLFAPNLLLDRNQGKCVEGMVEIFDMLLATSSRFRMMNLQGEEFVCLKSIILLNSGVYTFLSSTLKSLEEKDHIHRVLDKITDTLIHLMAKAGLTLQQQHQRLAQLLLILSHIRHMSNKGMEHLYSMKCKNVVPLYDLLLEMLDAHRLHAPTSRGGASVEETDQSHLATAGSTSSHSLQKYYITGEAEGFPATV
Sequence of Peroxisome proliferator-activated receptor gamma (Homo sapiens) (P37231 whole entry, looked up): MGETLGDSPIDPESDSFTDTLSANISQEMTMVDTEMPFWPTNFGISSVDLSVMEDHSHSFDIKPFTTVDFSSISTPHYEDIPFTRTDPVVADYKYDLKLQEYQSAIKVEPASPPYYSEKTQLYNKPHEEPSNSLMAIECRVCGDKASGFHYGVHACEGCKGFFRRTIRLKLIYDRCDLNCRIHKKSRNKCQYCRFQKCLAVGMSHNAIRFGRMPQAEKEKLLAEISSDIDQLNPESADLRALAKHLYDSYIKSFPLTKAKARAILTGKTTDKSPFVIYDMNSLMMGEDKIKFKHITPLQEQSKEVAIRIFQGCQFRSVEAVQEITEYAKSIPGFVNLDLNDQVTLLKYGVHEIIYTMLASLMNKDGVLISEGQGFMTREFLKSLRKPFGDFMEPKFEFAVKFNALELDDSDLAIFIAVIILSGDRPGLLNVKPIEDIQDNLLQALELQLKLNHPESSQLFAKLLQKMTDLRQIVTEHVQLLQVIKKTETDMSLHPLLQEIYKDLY

`CCOC(=O)c1ccccc1`: the compound was called inactive in assay [1], in assay [2], in assay [3], in [4], in assay [5] and in assay [6].

Take `OC(C(F)(F)F)(C(F)(F)F)C(O)(C(F)(F)F)C(F)(F)F`: the values for the AC50 in assay [7], in [8] and in assay [9] were 39.5 µM (active), 13.1 µM (active) and 45.6 µM (active), respectively. Further, the outcome in assay [7], in [8] and in assay [9] was inactive.

Turning to `CCC(C)(CCC(C)C)C(=O)O` (centres undefined), the compound was classed as inactive in [10].

As for `CCO[Si](CCCN)(OCC)OCC`, the compound was called inactive in [1], in [2], in assay [3], in assay [5], in assay [6] and in [11].

For `CCCCCC[C@@H](O)C/C=C\CCCCCCCC(=O)O`, the AC50 – broadly, the concentration at which the activity in the assay is half-maximal – in [4] was 15.1 µM (active). In addition, the compound was classed as inactive in assay [11].

`CC(C)CC(=O)CC(C)C`: the compound was called inactive in assay [10].

Turning to `COc1ccc2ccccc2c1`, in [1], the compound was called inactive.

Consider `CC[N+](CC)(CC(=O)Nc1c(C)cccc1C)Cc1ccccc1`, for which the outcome in assay [4], in assay [7], in assay [8] and in [9] was inactive.

For `CC/C=C\CCO`, the result in [11] and in assay [10] was inactive.

For `O=[Se](O)O`, the AC50 in assay [12] was 4.84 µM (active); in [13], 1.64 µM (active); in [14], 2.02 µM (active); in [15], 31.7 µM (active); in assay [16], 5.16 µM (active).

For `Oc1ccc2c(c1)Cc1ccccc1-2`, the AC50 is 29.4 µM (active) in [17] and 38.1 µM (active) in assay [20]. Besides, the compound was called inactive in assay [18] and in assay [19].

As to `CC(O)(c1ccc(Cl)cc1)c1ccc(Cl)cc1`, the half-maximal activity concentration (AC50) is 46.1 µM (active) in assay [17] and 61.6 µM (active) in assay [20]. Further, the call in assay [18] and in assay [19] was inactive.

`Cc1oc(C)c(C(=O)Nc2ccccc2)c1C`: the result in assay [12], in [13], in assay [14] and in [16] was inactive.

Consider `CC(COc1ccccc1)N(CCCl)Cc1ccccc1` (centres undefined), for which the half-maximal activity concentration (AC50) in assay [17] was 31.6 µM (active). The compound was classed as inactive in assay [18], in assay [19] and in assay [20].

Take `O=C(CCCCCCC(=O)Nc1ccccc1)NO`: the half-maximal activity concentration (AC50) in [12] is 5.8 µM (active). Besides, the result in [13], in [14], in [15] and in [16] was inactive.

As for `CO[C@H]1C[C@@H]2CC[C@@H](C)[C@@](O)(O2)C(=O)C(=O)N2CCCC[C@H]2C(=O)O[C@H]([C@H](C)C[C@@H]2CC[C@@H](O)[C@H](OC)C2)CC(=O)[C@H](C)/C=C(\C)[C@@H](O)[C@@H](OC)C(=O)[C@H](C)C[C@H](C)\C=C/C=C/C=C/1C`, the AC50 in assay [12] is 0.00703 µM (active). Also, the compound was classed as inactive in assay [14], in [15] and in assay [16].

(Values after PubChem BioAssay (EPA / NIEHS).)
